Test systems include NCI-H226 lung; NCI-H322M lung; HOP-62 NSCLC; NCI-H460 lung; HOP-92 NSCLC; NCI-H522 lung; A549/ATCC NSCLC; 786-0 renal; COLO 205 colon; DU-145 prostate; K-562 leukemia; MALME-3M melanoma; MDA-MB-231 breast; RXF 393 renal; SF-268 CNS; SF-295 CNS; SF-539 CNS; UACC-257 melanoma; M14 melanoma.
Assay in all cases: NCI-60 one-dose screen, 48 h (100 = growth as untreated, 0 = no growth, -100 = all killed)
Conditions in all cases: 10 µM unless noted

Several values for one entry are separate records, joined by “and”; a condition that tells them apart may be missing. Equal entries are not always repeated. About 83,000 compounds went through this panel and 20% of them were active in at least one assay; those are over-represented in the sample as a whole.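 For each line, cells grew in 96-well plates with the test compound present at a single concentration for 48 hours.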 Activity calls are given as the source filed them. The calls were made as follows: active = growth percent below 10; inactive = the rest.

As for `N#CC(C#N)=C/C=C/c1cccc([N+](=O)[O-])c1`, the growth with NCI-H226 lung is 21.8% (inactive) and -24.7% (active); with NCI-H322M lung it was 59.9% (inactive) and 26.4% (inactive); with HOP-62 NSCLC it was -4.35% (active) and -23.7% (active); in the test on NCI-H460 lung, -7.92% (active) and -72.3% (active); with HOP-92 NSCLC, 23.3% (inactive); in the test on NCI-H522 lung it was -55.5% (active) and -70.5% (active). The growth is 34.1% (inactive) and 10.2% (inactive) in the test with A549/ATCC NSCLC; 26.2% (inactive) and -22.1% (active) in the test on 786-0 renal; 1.24% (active) and -26.8% (active) with COLO 205 colon; -26.8% (active) and -24.1% (active) with DU-145 prostate; 7.22% (active) and 3.61% (active) with K-562 leukemia; 7.87% (active) in the test with MALME-3M melanoma. For the same molecule, the growth was 9.84% (active) and 8.38% (active) with MDA-MB-231 breast; -68.9% (active) and -73.5% (active) with RXF 393 renal; 6.01% (active) and -8.99% (active) in the test with SF-268 CNS; 37.1% (inactive) and -41.1% (active) in the test on SF-295 CNS; 8.63% (active) and 4.54% (active) in the test on SF-539 CNS; -32% (active) and -64.4% (active) in the test with UACC-257 melanoma. For the same molecule, the growth with M14 melanoma is -37.1% (active) and -74.9% (active).

As to `CC(=O)c1ccccc1O`, the growth with NCI-H226 lung was 102% (inactive) and 81.7% (inactive) and 104% (inactive); in the test on NCI-H322M lung, 98.4% (inactive) and 89.7% (inactive) and 98.2% (inactive); with HOP-62 NSCLC, 101% (inactive) and 87.7% (inactive) and 103% (inactive); with NCI-H460 lung, 105% (inactive) and 107% (inactive) and 103% (inactive); in the test with HOP-92 NSCLC, 83.7% (inactive) and 103% (inactive); with NCI-H522 lung, 108% (inactive) and 88.4% (inactive) and 111% (inactive). The growth with A549/ATCC NSCLC was 104% (inactive) and 81.9% (inactive) and 96.2% (inactive); in the test on 786-0 renal it was 104% (inactive) and 103% (inactive) and 101% (inactive); in the test with COLO 205 colon, 131% (inactive) and 106% (inactive) and 118% (inactive); in the test on DU-145 prostate it was 112% (inactive) and 107% (inactive) and 116% (inactive); in the test on K-562 leukemia it was 94.9% (inactive) and 95% (inactive) and 107% (inactive); in the test on MALME-3M melanoma, 101% (inactive) and 95% (inactive) and 114% (inactive). Moreover, the growth is 108% (inactive) and 99.3% (inactive) and 110% (inactive) in the test with MDA-MB-231 breast; 101% (inactive) and 117% (inactive) and 129% (inactive) in the test on RXF 393 renal; 108% (inactive) and 99.6% (inactive) and 113% (inactive) in the test on SF-268 CNS; 108% (inactive) and 101% (inactive) and 105% (inactive) in the test with SF-295 CNS; 95.3% (inactive) and 103% (inactive) and 141% (inactive) with SF-539 CNS; 109% (inactive) and 89.4% (inactive) and 96.1% (inactive) in the test with UACC-257 melanoma. In addition, the growth in the test with M14 melanoma was 104% (inactive) and 98.3% (inactive) and 100% (inactive).

Regarding `CCOc1ccc2cc(-c3nn(CC4CCN(C)CC4)c4ncnc(N)c34)ccc2c1`, the growth with NCI-H226 lung was 83.6% (inactive) and 67.7% (inactive); in the test with NCI-H322M lung, 92.7% (inactive) and 87.4% (inactive); in the test with HOP-62 NSCLC, 83.8% (inactive) and 77.2% (inactive); in the test with NCI-H460 lung, 96.1% (inactive) and 69.6% (inactive); in the test on HOP-92 NSCLC, 69.1% (inactive) and 48.8% (inactive); with NCI-H522 lung, 87% (inactive) and 42.3% (inactive). Further, the growth in the test on A549/ATCC NSCLC was 78.3% (inactive) and 60.1% (inactive); with 786-0 renal it was 80.1% (inactive) and 55.8% (inactive); with COLO 205 colon, 89.7% (inactive) and 39.6% (inactive); with DU-145 prostate it was 102% (inactive) and 69.9% (inactive); in the test with K-562 leukemia, 87.5% (inactive) and 2.73% (active); in the test on MALME-3M melanoma it was 69.7% (inactive) and -46.1% (active). The growth was 85% (inactive) and 11.1% (inactive) in the test on MDA-MB-231 breast; 46.8% (inactive) and -5.36% (active) in the test with RXF 393 renal; 90% (inactive) and 48.6% (inactive) in the test on SF-268 CNS; 96.9% (inactive) and 50.4% (inactive) with SF-295 CNS; 84.4% (inactive) and 16.7% (inactive) with SF-539 CNS; -67.9% (active) in the test with UACC-257 melanoma. In the test with M14 melanoma, the growth was 98.4% (inactive) and -77.3% (active).

Consider `CC(C(=O)O)n1cc(C#N)c(=O)[nH]c1=O` (stereo unspecified), for which the growth in the test on NCI-H226 lung was 93.3% (inactive) and 94.8% (inactive); in the test on NCI-H322M lung, 112% (inactive) and 111% (inactive); in the test with HOP-62 NSCLC, 92.5% (inactive) and 98.8% (inactive); in the test on NCI-H460 lung, 115% (inactive) and 112% (inactive); with HOP-92 NSCLC, 93.2% (inactive) and 98.4% (inactive); in the test with NCI-H522 lung, 98.8% (inactive) and 93.9% (inactive). For the same molecule, the growth in the test on A549/ATCC NSCLC is 103% (inactive) and 108% (inactive); in the test with 786-0 renal, 119% (inactive) and 101% (inactive); in the test on COLO 205 colon, 103% (inactive) and 112% (inactive); in the test with DU-145 prostate, 124% (inactive) and 107% (inactive); with K-562 leukemia, 104% (inactive); with MALME-3M melanoma, 102% (inactive) and 116% (inactive). The growth with MDA-MB-231 breast is 109% (inactive) and 103% (inactive); with RXF 393 renal, 110% (inactive) and 115% (inactive); in the test on SF-268 CNS it was 96.8% (inactive) and 99.7% (inactive); with SF-295 CNS it was 93.3% (inactive) and 102% (inactive); with SF-539 CNS, 95.8% (inactive) and 102% (inactive); in the test on UACC-257 melanoma, 89% (inactive) and 108% (inactive). Further, the growth with M14 melanoma was 120% (inactive) and 107% (inactive).

These data come from PubChem BioAssay (NCI).
